The panel holds about 83,000 compounds, 20% with a hit somewhere; the sample as a whole holds those more often.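 For each line, cells grew in 96-well plates with the test compound present at a single concentration for 48 hours.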 Unmarked numbers belong to inactive results. Calls of active or inactive are those of the source. The calls were made as follows: active = growth percent below 10; inactive = the rest.

The experiment has as its system HL-60(TB) leukemia. The experiment in a line: NCI-60 one-dose screen, 48 h (100 = growth as untreated, 0 = no growth, -100 = all killed). The following applies: 10 µM unless noted.
As for `COc1cc(-c2n/c(=C\c3c(O)[nH]c4cc(Cl)ccc34)cc3c2=Nc2ccccc2-3)cc(OC)c1OC`, the growth is 89.6%.

In the case of `COc1ccc(CCN2COc3c([C@@H](C)CCC=C(C)C)ccc(C)c3C2)cc1OC`, the growth is 29.1%.

As to `CC1CCC(C(C)C)C(NN)C1` (configuration not stated), the growth was 70.2%.

In the case of `c1cnc2[nH]cc(-c3csc(-c4cn(CCCN5CCCCC5)c5ccccc45)n3)c2c1`, the growth is -2.66% (active).

In the case of `CN(Cc1cnc2nc(N)nc(N)c2n1)c1c(Cl)cc(C(=O)NC(CCC(=O)O)C(=O)O)cc1Cl` (configuration not stated), the growth was 18.6%.

As to `CCN(CC)CCOc1nc2c3ccc(Cl)cc3nn2c2ccccc12`, the growth was 19.5%.

For the molecule `COc1ccc(CNCCCN2C(=O)c3ccc4c5c(ccc(c35)C2=O)C(=O)N(CCCNCc2ccc(OC)c(OC)c2OC)C4=O)c(OC)c1OC`, the growth is -61.3% (active).

As for `O=C1CCCCC1(c1ccccc1)c1ccccc1`, the growth was 106%.

Consider `COc1ccc(C2C=C(c3ccc(Cl)cc3)N=C3SC=C(C)N32)c(Br)c1` (configuration not stated), for which the growth is 7.64% (active).

Consider `COc1ccc(CNc2c3ccccc3nc3ccc(OC)cc23)cc1`, for which the growth was -20.7% (active).

For the molecule `Cc1ccc2c(/C=C/C(=O)c3cc(CN4CCOCC4)c(O)c4nc(C)ccc34)cc(CN3CCOCC3)c(O)c2n1`, the growth is -25.2% (active).

On to `N=C(N)c1ccc(OCCSCCOc2ccc(C(=N)N)cc2)cc1`, for which the growth was 77.9%.

In the case of `COc1ccc(C(c2cc(OC)c(OC)c(OC)c2)n2ccnc2)cc1O` (configuration not stated), the growth is -35.9% (active).

As to `C=C1C(=O)O[C@H]2[C@H]1CC/C(CNS(=O)(=O)c1ccc3ccccc3c1)=C\CC[C@@]1(C)O[C@@H]21`, the growth was -48.4% (active).

On to `COc1cc(C#N)cc(OC)c1OCCN(CCOc1c(OC)cc(C#N)cc1OC)S(=O)(=O)c1ccc(C)cc1`, for which the growth is 102%.

On to `COc1cc2c(cc1C)NC(=O)/C2=C\c1c[nH]c2ccccc12`, for which the growth is 47.5%.

In the case of `O=C(Nc1ccc(-n2ccc3c(NC(=O)c4ccccc4)nccc32)cc1)c1ccc(Cl)c(C(F)(F)F)c1`, the growth is 25.7%.

Consider `COc1cc2cc(C(=O)Nc3ccccc3)c(N)nc2cc1OC`, for which the growth was -42.1% (active).

As for `Fc1ccc2[nH]c3c(NCCCN4CCOCC4)ncnc3c2c1`, the growth is 109%.

For `COC(/C=C/c1ccc([N+](=O)[O-])cc1)OC`, the growth is 42%.

Consider `O=c1[nH]nc(-c2ccccc2)c2c(-c3ccccc3)onc12`, for which the growth was -34% (active).

With `O=C1/C(=C/c2ccc(F)cc2)C=C(c2ccccc2)N1CCc1ccccc1`, the growth is 81%.

Consider `O=C1C2C(C(=O)N1CC[Se][Se]CCN1C(=O)C3C(C1=O)[C@H]1C=C[C@@H]3C1)[C@H]1C=C[C@@H]2C1` (some centres not stated), for which the growth was -54.7% (active).

Take `CC1=C(/C=C/C(C)=C/C=C/C(C)=C/C(=O)Nc2ccc(O)cc2)C(C)(C)CCC1`: the growth was -32.3% (active).

On to `Cc1cc(=O)oc2cc(Oc3nc(-c4ccc(Cl)cc4)cn4c(-c5ccc(Cl)cc5)cnc34)ccc12`, for which the growth is 86.8%.

Take `O=C(/C=C/c1ccc(Cl)nc1)c1ccc(Cl)cc1Cl`: the growth was 67.4%.

Consider `CCN(CC)C(=S)SCCO`, for which the growth is 102%.

With `CN1CCN(Cc2ccc(NC(=O)c3cncc(C#Cc4c(N)ncc5c(F)cccc45)c3)cc2C(F)(F)F)CC1`, the growth was -60.4% (active).

For `Cc1nn(-c2ccc(Cl)cc2)c2ncnc(N/N=C/c3cccc([N+](=O)[O-])c3)c12`, the growth is 31%.

For `Cc1cc(C)nc(SC2=C(Nc3cc(Cl)ccc3O)C(=O)N(Cc3ccccc3)C2=O)n1`, the growth is 85.3% [30 µM].

Regarding `COc1ccc(/C=C(\C#N)n2nnc3ccc(Cl)cc32)cc1`, the growth is 86.6%.

Regarding `Nc1nc2c(ncn2C2OC3COP(=O)(O)OC4C(COP(=O)(O)OC2C3O)OC(n2cnc3c(N)ncnc32)C4O)c(=O)[nH]1` (configuration not stated), the growth is 103%.

`C=C1C(=O)O[C@H]2[C@H]1CCC(/C=N/c1ncc(Br)cc1N)=C\CC[C@@]1(C)O[C@@H]21`: the growth was -21.4% (active).

`Cc1ccc(-c2nc(N3CCNCC3)c3oc(-c4ccc(C)cc4)nc3n2)cc1`: the growth was -69.3% (active).

With `CCOC(=O)c1cc(/C=C/c2ccc(Cl)cc2Cl)on1`, the growth is 74.2%.

Turning to `CC(=O)n1c(-c2ccc(Cl)cc2)nc2c(c1=O)C(c1ccc(Cl)cc1)c1sc3c(Cl)cccc3c1O2` (configuration not stated), the growth is -15.4% (active).

In the case of `COc1cc(OC)c(C(=O)/C=C/c2cccc(C(F)(F)F)c2)c(OC)c1`, the growth is -26.6% (active).

The values are drawn from PubChem BioAssay (NCI).
